# According to PubChem BioAssay AID1671192 (National Center for Advancing Translational Sciences (NCATS), 2021):
# Inconclusive results are not listed. Calls of active or inactive are those of the source. Calls come from the whole dose curve; as a rule, active = well fitted curve in the direction sought with a large enough effect; inconclusive = small, poorly fitted or top-dose-only effect, or another doubt; inactive = no such curve, though single readings can be large or run the other way.
# Target: Polyunsaturated fatty acid lipoxygenase ALOX15 (Homo sapiens) (UniProt P16050)
# Sequence (P16050 whole entry, looked up): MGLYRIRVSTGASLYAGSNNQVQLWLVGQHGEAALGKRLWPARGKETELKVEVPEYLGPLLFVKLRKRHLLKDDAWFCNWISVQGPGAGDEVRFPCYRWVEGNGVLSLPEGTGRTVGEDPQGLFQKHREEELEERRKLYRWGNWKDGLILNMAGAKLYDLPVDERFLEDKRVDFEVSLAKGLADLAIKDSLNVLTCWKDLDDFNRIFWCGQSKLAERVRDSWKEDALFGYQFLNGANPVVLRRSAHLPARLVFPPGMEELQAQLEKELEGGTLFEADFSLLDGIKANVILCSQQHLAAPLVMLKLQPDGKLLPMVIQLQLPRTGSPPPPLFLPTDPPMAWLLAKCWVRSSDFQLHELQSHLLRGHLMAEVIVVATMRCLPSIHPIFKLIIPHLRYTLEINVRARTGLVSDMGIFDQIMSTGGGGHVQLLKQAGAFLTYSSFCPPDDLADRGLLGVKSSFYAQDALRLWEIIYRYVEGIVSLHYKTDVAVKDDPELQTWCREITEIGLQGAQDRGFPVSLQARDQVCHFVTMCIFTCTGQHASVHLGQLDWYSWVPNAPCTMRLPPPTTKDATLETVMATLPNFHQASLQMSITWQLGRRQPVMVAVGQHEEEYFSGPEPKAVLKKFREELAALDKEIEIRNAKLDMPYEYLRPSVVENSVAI
# Assay: Counterscreen qHTS for inhibitors of human arachidonate 12S-lipoxygenase (ALOX12): ALOX15 Assay; note: 0% is about no effect
# Settings: purified ALOX15 enzyme activity; series mostly up to 110 µM; activity change, negative = inhibition: at the top concentration
# Outline: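 Purified human ALOX15 (15hLO-1) at 40 nM in 25 mM HEPES, 0.01% Triton X-100, pH 7.5, preincubated with compound 15 min at RT. Then 50 uM arachidonic acid for 30 min; hydroperoxide detected by Fe-xylenol orange as the 573/405 nm absorbance ratio.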
row,SMILES,"activity change, negative = inhibition"
1,O=C(O)CCCC(=O)N1Cc2ccccc2CC2(CCCCN2CCc2ccccc2)C1 (centres undefined),-14.5% (inactive)
2,COc1ccc(CC(=O)N2Cc3ccccc3CC23CCCN(C(=O)CCCN)C3)cc1 (centres undefined),-8.16% (inactive)
3,O=C1NCc2ccccc2CC12CCCN2Cc1cnc2ccccc2c1 (centres undefined),-16.9% (inactive)
4,O=[S+]([O-])(c1ccccc1)N1CC(Oc2ccc(F)c(F)c2)C1,-9.6% [at 146 µM] (inactive)
5,COc1ccc(CC(=O)N2Cc3ccccc3CC3(CCN(CC4CCNC4)C3)C2)cc1 (centres undefined),8.23% (inactive)
6,O=C(NC1CCNCC1)c1cc(C2CC2)nc2onc(C3CCCN3)c12 (centres undefined),-15.5% (inactive)
7,Cn1nc(C2CCCN2)c2c(C(=O)NCc3ccncc3)cc(C3CC3)nc21 (centres undefined),-21.1% (inactive)
8,CNC(C)c1cccc(OC)c1 (centres undefined),-2.15% [at 233 µM] (inactive)
9,COc1ccc(C(=O)N2CCOC3(CCN(C(=O)CN)CC3)C2)cc1,-8.06% (inactive)
10,Cc1cc(C(=O)NCc2ccc(F)cc2)c2c(C3CCCNC3)noc2n1 (centres undefined),-6.25% (inactive)
11,O=C1NCc2ccccc2CC12CCN(Cc1cccc3ccccc13)C2 (centres undefined),-22.1% (inactive)
12,NCc1cccc(-c2ccccc2F)c1,18.2% [at 146 µM] (inactive)
13,O=C1NCc2ccccc2CC12CCN(Cc1ccc(F)cc1F)CC2,-19.6% (inactive)
14,O=C1Nc2ccccc2C12CCN(Cc1ccccc1)C2 (centres undefined),-8.29% [at 146 µM] (inactive)
15,O=C(c1ccccc1)N1CCn2c(nn(-c3cccc(Cl)c3)c2=O)C1,-14.8% [at 146 µM] (inactive)
16,CCC(=O)N1Cc2ccccc2CC2(CCN(CC3CCNC3)C2)C1 (centres undefined),-13.1% [at 146 µM] (inactive)
17,CCc1nc2c(c(-c3ccc(OC)cc3)n1)CCN(Cc1ccc(OC)cc1)CC2,-6.42% (inactive)
18,Cc1ccc(CN2CCC3(Cc4ccccc4CNC3=O)C2)cc1 (centres undefined),-27.6% [at 146 µM] (inactive)
19,O=C1NC2(Cc3ccccc31)CN(C(=O)c1ccc3c(c1)OCO3)C2,-17.4% [at 146 µM] (inactive)
